# Measured values reported in PubChem BioAssay AID1159580 (chemical genetic matrix, 2015).
# The whole screen tested about 5,500 compounds, of which about 2,000 (36%) were called active. Inconclusive results (about 18%) are left out. The list shows a part of the results. Unmarked numbers belong to inactive results. No stated cut-off is given here; in the data, active means normalized growth mostly below about 0.91 (no sharp cut-off); inconclusive means no clear call, values can overlap the other calls; inactive means mostly above about 0.92.
# Assay: chemical genetic growth profiling, strain panel (AID 1159580);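 further: tested at 20 µM; growth read once vehicle control cultures reached saturation at 30 °C; 1 = growth at the plate median or of vehicle wells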
# Details: growth OD
# [1] = S. cerevisiae deletion strains, locus YCL061C, strain MRC1, stronger effect = lower value
# [2] = S. cerevisiae deletion strains, locus YHR030C, strain SLT2, stronger effect = lower value
smiles,measurement,setting,value
COc1ccccc1Oc1ccc(C(F)(F)F)cc1NC(=O)NC(=O)c1ccccc1F,normalized growth,"S. cerevisiae deletion strains, locus YAL013W, strain DEP1, stronger effect = lower value",0.997
same,normalized growth,"S. cerevisiae deletion strains, locus YBR229C, strain ROT2, stronger effect = lower value",1
same,normalized growth,[1],0.972
same,normalized growth,"S. cerevisiae deletion strains, locus YDL101C, strain DUN1, stronger effect = lower value",0.968
same,normalized growth,"S. cerevisiae deletion strains, locus YDL134C, strain PPH21, stronger effect = lower value",0.984
same,normalized growth,"S. cerevisiae deletion strains, locus YDR150W, strain NUM1, stronger effect = lower value",1.02
same,normalized growth,"S. cerevisiae deletion strains, locus YEL061C, strain CIN8, stronger effect = lower value",0.979
same,normalized growth,"S. cerevisiae deletion strains, locus YGR078C, strain PAC10, stronger effect = lower value",0.979
same,normalized growth,[2],1
same,normalized growth,"S. cerevisiae deletion strains, locus YHR087W, strain rtc3, stronger effect = lower value",1.06
same,normalized growth,"S. cerevisiae deletion strains, locus YJR043C, strain POL32, stronger effect = lower value",0.984
same,normalized growth,"S. cerevisiae deletion strains, locus YJR075W, strain HOC1, stronger effect = lower value",1.02
same,normalized growth,"S. cerevisiae deletion strains, locus YLR039C, strain RIC1, stronger effect = lower value",0.964
same,normalized growth,"S. cerevisiae deletion strains, locus YLR058C, strain SHM2 (second series), stronger effect = lower value",1
same,normalized growth,"S. cerevisiae deletion strains, locus YLR085C, strain ARP6, stronger effect = lower value",1.02
same,normalized growth,"S. cerevisiae deletion strains, locus YLR262C, strain YPT6, stronger effect = lower value",1.02
same,normalized growth,"S. cerevisiae deletion strains, locus YML094W, strain GIM5, stronger effect = lower value",1.02
same,normalized growth,"S. cerevisiae deletion strains, locus YMR219W, strain ESC1, stronger effect = lower value",0.994
same,normalized growth,"S. cerevisiae deletion strains, locus YMR263W, strain SAP30, stronger effect = lower value",1.01
same,normalized growth,"S. cerevisiae deletion strains, locus YNL153C, strain GIM3, stronger effect = lower value",1
same,normalized growth,"S. cerevisiae deletion strains, locus YNL298W, strain CLA4 (second series), stronger effect = lower value",0.958
same,normalized growth,"S. cerevisiae deletion strains, locus YNL322C, strain KRE1, stronger effect = lower value",0.995
same,normalized growth,"S. cerevisiae deletion strains, locus YNR030W, strain Alg12, stronger effect = lower value",1.03
same,normalized growth,"S. cerevisiae deletion strains, locus YOL006C, strain TOP1, stronger effect = lower value",0.966
same,normalized growth,"S. cerevisiae deletion strains, locus YPL055C, strain LGE1, stronger effect = lower value",1.04
same,normalized growth,"S. cerevisiae deletion strains, locus YPL241C, strain CIN2, stronger effect = lower value",0.992
same,normalized growth,"S. cerevisiae deletion strains, locus YPR135W, strain CTF4, stronger effect = lower value",0.957
same,normalized growth,"S. cerevisiae strains, strain wild type, stronger effect = lower value",0.974
O=C1[O][Bi][O]c2ccccc21,normalized growth,"S. cerevisiae deletion strains, locus YAL021C, strain ccr4, stronger effect = lower value",1.06
same,normalized growth,"S. cerevisiae deletion strains, locus YAL026C, strain drs2, stronger effect = lower value",1.05
same,normalized growth,"S. cerevisiae deletion strains, locus YAL030W, strain snc1, stronger effect = lower value",0.972
same,normalized growth,"S. cerevisiae deletion strains, locus YBL061C, strain skt5, stronger effect = lower value",1.04
same,normalized growth,"S. cerevisiae deletion strains, locus YBR009C, strain hhf1, stronger effect = lower value",0.981
same,normalized growth,"S. cerevisiae deletion strains, locus YBR023C, strain chs3, stronger effect = lower value",1.05
same,normalized growth,"S. cerevisiae deletion strains, locus YBR171W, strain sec66, stronger effect = lower value",1.07
same,normalized growth,"S. cerevisiae deletion strains, locus YBR231C, strain swc5, stronger effect = lower value",1.02
same,normalized growth,"S. cerevisiae deletion strains, locus YBR279W, strain paf1, stronger effect = lower value",0.932
same,normalized growth,"S. cerevisiae deletion strains, locus YCL011C, strain gbp2, stronger effect = lower value",0.966
same,normalized growth,"S. cerevisiae deletion strains, locus YCL016C, strain dcc1, stronger effect = lower value",1.04
same,normalized growth,[1],1.05
same,normalized growth,"S. cerevisiae deletion strains, locus YCL069W, strain vba3, stronger effect = lower value",1.06
same,normalized growth,"S. cerevisiae deletion strains, locus YCR088W, strain abp1, stronger effect = lower value",1.07
same,normalized growth,"S. cerevisiae deletion strains, locus YDL005C, strain med2, stronger effect = lower value",1.05
same,normalized growth,"S. cerevisiae deletion strains, locus YDL040C, strain nat1, stronger effect = lower value",1.03
same,normalized growth,"S. cerevisiae deletion strains, locus YDR001C, strain nth1, stronger effect = lower value",1.03
same,normalized growth,"S. cerevisiae deletion strains, locus YDR069C, strain doa4, stronger effect = lower value",0.944
same,normalized growth,"S. cerevisiae deletion strains, locus YDR137W, strain rgp1, stronger effect = lower value",1
same,normalized growth,"S. cerevisiae deletion strains, locus YDR159W, strain sac3, stronger effect = lower value",0.954
same,normalized growth,"S. cerevisiae deletion strains, locus YDR195W, strain ref2",1.3 [resistant] (active)
same,normalized growth,"S. cerevisiae deletion strains, locus YDR297W, strain sur2, stronger effect = lower value",0.94
same,normalized growth,"S. cerevisiae deletion strains, locus YDR334W, strain swr1, stronger effect = lower value",1.05
same,normalized growth,"S. cerevisiae deletion strains, locus YDR335W, strain msn5, stronger effect = lower value",1.04
same,normalized growth,"S. cerevisiae deletion strains, locus YDR392W, strain spt3, stronger effect = lower value",1.03
same,normalized growth,"S. cerevisiae deletion strains, locus YEL003W, strain gim4, stronger effect = lower value",1.03
same,normalized growth,"S. cerevisiae deletion strains, locus YEL037C, strain rad23, stronger effect = lower value",1.03
same,normalized growth,"S. cerevisiae deletion strains, locus YEL061C, strain CIN8 (second series), stronger effect = lower value",1.02
same,normalized growth,"S. cerevisiae deletion strains, locus YER015W, strain faa2, stronger effect = lower value",0.951
same,normalized growth,"S. cerevisiae deletion strains, locus YER016W, strain bim1, stronger effect = lower value",1.05
same,normalized growth,"S. cerevisiae deletion strains, locus YER111C, strain swi4, stronger effect = lower value",1.02
same,normalized growth,"S. cerevisiae deletion strains, locus YER155C, strain BEM2 (second series), stronger effect = lower value",0.997
same,normalized growth,"S. cerevisiae deletion strains, locus YFR010W, strain ubp6, stronger effect = lower value",1.11 [resistant] (active)
same,normalized growth,"S. cerevisiae deletion strains, locus YGL167C, strain pmr1, stronger effect = lower value",1.03
same,normalized growth,"S. cerevisiae deletion strains, locus YGL173C, strain kem1, stronger effect = lower value",0.416 (active)
same,normalized growth,"S. cerevisiae deletion strains, locus YGL227W, strain vid30, stronger effect = lower value",1.05
same,normalized growth,"S. cerevisiae deletion strains, locus YGL240W, strain doc1, stronger effect = lower value",1.13 [resistant] (active)
same,normalized growth,"S. cerevisiae deletion strains, locus YGL253W, strain hxk2, stronger effect = lower value",1.05
same,normalized growth,"S. cerevisiae deletion strains, locus YHR013C, strain ard1, stronger effect = lower value",1.02
same,normalized growth,"S. cerevisiae deletion strains, locus YHR027C, strain rpn1, stronger effect = lower value",0.904 (active)
same,normalized growth,[2],0.996
same,normalized growth,"S. cerevisiae deletion strains, locus YHR079C, strain IRE1, stronger effect = lower value",0.985
same,normalized growth,"S. cerevisiae deletion strains, locus YHR142W, strain chs7, stronger effect = lower value",1.08
same,normalized growth,"S. cerevisiae deletion strains, locus YJL092W, strain hpr5, stronger effect = lower value",1.06
same,normalized growth,"S. cerevisiae deletion strains, locus YJL095W, strain BCK1 (second series), stronger effect = lower value",0.914 (active)
same,normalized growth,"S. cerevisiae deletion strains, locus YJL095W, strain BCK1, stronger effect = lower value",1.02
same,normalized growth,"S. cerevisiae deletion strains, locus YJL115W, strain asf1, stronger effect = lower value",1.03
same,normalized growth,"S. cerevisiae deletion strains, locus YJL129C, strain trk1, stronger effect = lower value",1.05
same,normalized growth,"S. cerevisiae deletion strains, locus YJL154C, strain vps35, stronger effect = lower value",1.04
same,normalized growth,"S. cerevisiae deletion strains, locus YJL164C, strain tpk1, stronger effect = lower value",0.732 (active)
same,normalized growth,"S. cerevisiae deletion strains, locus YJL166W, strain qcr8, stronger effect = lower value",0.937
same,normalized growth,"S. cerevisiae deletion strains, locus YJR066W, strain TOR1, stronger effect = lower value",0.925
same,normalized growth,"S. cerevisiae deletion strains, locus YKL160W, strain elf1, stronger effect = lower value",0.996
same,normalized growth,"S. cerevisiae deletion strains, locus YKR026C, strain gcn3, stronger effect = lower value",1.05
same,normalized growth,"S. cerevisiae deletion strains, locus YKR091W, strain srl3, stronger effect = lower value",1.04
same,normalized growth,"S. cerevisiae deletion strains, locus YLL001W, strain dnm1, stronger effect = lower value",1.04
same,normalized growth,"S. cerevisiae deletion strains, locus YLL026W, stronger effect = lower value",1.01
same,normalized growth,"S. cerevisiae deletion strains, locus YLL041C, strain sdh2, stronger effect = lower value",1.04
same,normalized growth,"S. cerevisiae deletion strains, locus YLR027C, strain aat2, stronger effect = lower value",1.04
same,normalized growth,"S. cerevisiae deletion strains, locus YLR113W, strain HOG1, stronger effect = lower value",1.06
same,normalized growth,"S. cerevisiae deletion strains, locus YLR221C, strain rsa3, stronger effect = lower value",1.02
same,normalized growth,"S. cerevisiae deletion strains, locus YLR258W, strain gsy2, stronger effect = lower value",1.02
same,normalized growth,"S. cerevisiae deletion strains, locus YLR262C, strain YPT6 (second series), stronger effect = lower value",1.06
same,normalized growth,"S. cerevisiae deletion strains, locus YLR320W, strain mms22, stronger effect = lower value",1.03
same,normalized growth,"S. cerevisiae deletion strains, locus YLR342W, strain FKS1, stronger effect = lower value",1.01
same,normalized growth,"S. cerevisiae deletion strains, locus YLR357W, strain rsc2, stronger effect = lower value",1
same,normalized growth,"S. cerevisiae deletion strains, locus YLR370C, strain arc18, stronger effect = lower value",1.06
same,normalized growth,"S. cerevisiae deletion strains, locus YLR384C, strain iki3, stronger effect = lower value",1.01
same,normalized growth,"S. cerevisiae deletion strains, locus YML120C, strain ndi1, stronger effect = lower value",1.03
same,normalized growth,"S. cerevisiae deletion strains, locus YMR058W, strain fet3, stronger effect = lower value",0.851 (active)
same,normalized growth,"S. cerevisiae deletion strains, locus YMR125W, strain sto1, stronger effect = lower value",1.04
same,normalized growth,"S. cerevisiae deletion strains, locus YMR129W, stronger effect = lower value",0.96
same,normalized growth,"S. cerevisiae deletion strains, locus YMR205C, strain PFK2, stronger effect = lower value",0.985
same,normalized growth,"S. cerevisiae deletion strains, locus YMR231W, strain pep5, stronger effect = lower value",1.02
same,normalized growth,"S. cerevisiae deletion strains, locus YNL071W, strain lat1, stronger effect = lower value",1.03
same,normalized growth,"S. cerevisiae deletion strains, locus YNL183C, strain NPR1, stronger effect = lower value",0.936
same,normalized growth,"S. cerevisiae deletion strains, locus YNL209W, strain ssb2, stronger effect = lower value",0.923 (active)
same,normalized growth,"S. cerevisiae deletion strains, locus YNL248C, strain rpa49, stronger effect = lower value",1.07
same,normalized growth,"S. cerevisiae deletion strains, locus YNL322C, strain KRE1 (second series), stronger effect = lower value",1.05
same,normalized growth,"S. cerevisiae deletion strains, locus YNR049C, strain mso1, stronger effect = lower value",1.05
same,normalized growth,"S. cerevisiae deletion strains, locus YOR001W, strain rrp6, stronger effect = lower value",1.06
same,normalized growth,"S. cerevisiae deletion strains, locus YOR070C, strain gyp1, stronger effect = lower value",1.03
same,normalized growth,"S. cerevisiae deletion strains, locus YOR080W, strain dia2, stronger effect = lower value",1.05
same,normalized growth,"S. cerevisiae deletion strains, locus YOR083W, strain WHI5, stronger effect = lower value",1.03
same,normalized growth,"S. cerevisiae deletion strains, locus YOR106W, strain vam3, stronger effect = lower value",0.861 (active)
same,normalized growth,"S. cerevisiae deletion strains, locus YOR231W, strain MKK1, stronger effect = lower value",1.02
same,normalized growth,"S. cerevisiae deletion strains, locus YOR265W, strain rbl2, stronger effect = lower value",1.04
same,normalized growth,"S. cerevisiae deletion strains, locus YOR270C, strain vph1, stronger effect = lower value",1.35 [resistant] (active)
same,normalized growth,"S. cerevisiae deletion strains, locus YOR290C, strain snf2, stronger effect = lower value",1.01
same,normalized growth,"S. cerevisiae deletion strains, locus YPL051W, strain arl3, stronger effect = lower value",0.945
same,normalized growth,"S. cerevisiae deletion strains, locus YPL078C, strain atp4, stronger effect = lower value",1.04
same,normalized growth,"S. cerevisiae deletion strains, locus YPL106C, strain sse1, stronger effect = lower value",1
same,normalized growth,"S. cerevisiae deletion strains, locus YPL240C, strain hsp82, stronger effect = lower value",1.02
same,normalized growth,"S. cerevisiae deletion strains, locus YPL256C, strain CLN2, stronger effect = lower value",1
